TRPM1 prom inh: inhibitors of MITF-dependent TRPM1 promoter reporter, primary screen, cell-based, SK-MEL-5, single point, luciferase; SK-MEL-5 TRPM1 promoter luciferase, 24 h; inhibition, % at 12.5 µM; 330,000 compounds, 0.83% hits; AID 488899, 2010;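 active = mean inhibition across replicates of 60% or more, whatever share of single replicates reaches that level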
Shn3 inh set2: reduction of Shn3 3'UTR firefly luciferase signal, primary screen, Schnurri-3 inhibitor project, cell-based, Clone20 osteoblasts, set 2; inhibition, % at 12.5 µM; Clone20 osteoblast Shn3 3'UTR firefly luciferase, 24 h; 360,000 compounds, 0.52% hits;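 active = mean inhibition of at least 75% with every replicate also reaching 75%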;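 also: 0% = median of neutral control wells and 100% = pilot-screen positive control compound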
697 NFkB inh: inhibitors of PMA/ionomycin-induced NF-kB reporter, 697 cells, primary screen, B-cell NF-kB inhibitor project, cell-based, luminescence, uHTS; 697 B-cell NF-kB luciferase reporter, 16 h; AID 435022, 2010; inhibition, % at 4 µM; 330,000 compounds, 0.33% hits; in the data active = inhibition above about 35%
Gli-Sufu antag: Gli-Sufu pathway antagonists, primary screen, luciferase luminescence, Sufu-KO-LIGHT cells, uHTS. inhibition, % at 5 µM. 340,000 compounds, 0.74% hits. Sufu-KO-LIGHT fibroblasts, Gli luciferase reporter luminescence;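 active = inhibition above about 55%, limit read from the data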;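 also: 0% = DMSO-treated cells and 100% = wells with medium but no cells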
Jurkat NFkB inh: inhibitors of induced NF-kB luciferase reporter, primary screen, TCR NF-kB activation inhibitor project, cell-based, luminescence, uHTS; Jurkat, PMA/ionomycin-induced NF-kB luciferase reporter; inhibition, % at 4 µM; 330,000 compounds, 0.53% hits; in the data active = inhibition above about 50%
EBV LMP1 NFkB: EBV LMP1-driven NF-kappaB luciferase reporter inhibitors, primary screen, cell-based, luminescence, single point; LMP1-induced NF-kappaB luciferase reporter cells; inhibition, % at 12.5 µM; 350,000 compounds, 0.69% hits; AID 504558, 2011; in the data active = inhibition above about 41%;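 also: 0% = neutral control wells and 100% = reference inhibitor control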
* hit, by the source's call; ? = inconclusive; · = no result shown. This is a sample that favours compounds with a hit; in the whole collection about 2.3% have one here.

SMILES	TRPM1 prom inh	Shn3 inh set2	697 NFkB inh	Gli-Sufu antag	Jurkat NFkB inh	EBV LMP1 NFkB
O=C(O)c1ccccc1Nc1cc(Cl)c2nonc2c1[N+](=O)[O-]	9.7	-2.0	13.9	3.5	-3.6	1.3
CC1CCC(C(C)C)C(OC(=O)Cn2c(-c3ccc(Cl)cc3)[n+](C)c3ccccc32)C1 (configuration not stated)	89.5*	68.0	-72.9	71.8*	31.8	10.4
CN(CC(=O)Nc1ccc(Cl)c(C(F)(F)F)c1)C(=O)C1CCN(C(=O)c2ccc(Cl)cc2)CC1	-1.7	6.9	·	0.2	·	1.8
Cc1ccc(/C=N/Nc2cc(C)nc(N3CCOCC3)n2)cc1	-29.1	4.3	-6.5	0.6	4.4	11.4
O=C(O)c1ccccc1-c1ccccc1C(=O)NNc1ccc([N+](=O)[O-])cc1	2.0	-16.8	16.8	-19.6	0.0	2.3
COc1ccc(C(=O)NC2CCCCCC2)cc1S(=O)(=O)N1CCCc2ccccc21	-13.4	21.2	-34.5	9.6	-13.6	-7.1
CC(=O)OCCCNc1cc(Sc2ccc(Cl)cc2)c2nonc2c1[N+](=O)[O-]	75.3*	?	·	-12.8	·	27.3
O=C(Nc1ccc(N2CCOCC2)cc1)c1cn2ccccc2n1	21.4	1.8	-58.9	0.1	-58.3	55.4*
CC1=NOC(=O)/C1=C/c1ccc(-c2ccc(Cl)cc2)o1	99.4*	?	20.7	·	15.2	-9.4
COCCN1Cc2cccc(C(=O)Nc3ccc(C)cc3)c2C1=O	-10.4	-20.1	6.6	14.7	-1.5	-1.9
Nc1nc(N)c2cc(S(=O)(=O)c3cccc(C(F)(F)F)c3)ccc2n1	·	85.3*	·	·	·	1.7
Cc1cccc(C(=O)Nc2ccc(C(=O)/C=C/c3cccnc3)cc2)c1	26.8	96.9*	·	8.8	·	27.1
Cc1nnc(NC(=O)CSc2nc3c(c(=O)n2CCc2ccccc2)SC(C)C3)s1 (configuration not stated)	·	27.3	1.2	2.0	5.0	-4.3
Clc1ccc(-c2nnc(NC3=NCCCCC3)o2)cc1	11.9	16.0	-210.3	-31.0	-39.5	46.3*
CC(=O)n1cc(C(C[N+](=O)[O-])SCCN)c2ccccc21 (configuration not stated)	86.5*	43.3	27.6	20.9	-11.0	21.9
CCCCC(=O)NC(c1ccccc1)c1ccc2cccnc2c1O (configuration not stated)	64.9*	93.0*	-9.5	-26.5	41.7	47.9*
CCCCCCCCCCCCCCCC[N+](C)(C)CCl	-3.5	83.0	·	57.8*	·	-0.2
O=C(CCc1ccccc1)NC(c1cccs1)c1cc(Cl)c2cccnc2c1O (configuration not stated)	56.4	81.4	·	24.9	·	53.9*
Cc1occc1C(=O)NNS(=O)(=O)c1ccc([N+](=O)[O-])cc1	-6.0	-10.1	2.9	-1.8	-6.5	3.5
Cn1cnnc1Sc1ccc(C(=O)OCC(=O)NCC(F)(F)F)cc1[N+](=O)[O-]	7.2	-16.0	17.6	-0.5	-0.1	-13.2
Cc1ccc(C2NC(=O)c3sc(=S)n(-c4ccccc4)c3N2)cc1 (configuration not stated)	-2.8	-6.9	-25.3	30.9	0.4	-11.5
COc1cc(/C=C2/SC(=Nc3ccc(O)cc3)NC2=O)cc(OC)c1O	7.2	9.9	-7.3	0.2	25.7	3.1
O=C(CN(CC1CCCO1)C(=O)CCC(=O)Nc1nccs1)NCC1CCCO1 (configuration not stated)	-3.8	12.3	-23.9	-3.3	4.2	-2.5
CC(NC(=O)c1cccc(Cl)c1)C1CC2CCC1C2 (configuration not stated)	10.0	4.7	-2.0	-8.9	4.8	-2.6
Cc1ccc(C)c(NC(=S)NC(NC(=O)Cc2cccc3ccccc23)C(Cl)(Cl)Cl)c1 (configuration not stated)	77.2*	55.4	-0.4	5.5	5.4	-73.3
SMILES	TRPM1 prom inh	Shn3 inh set2	697 NFkB inh	Gli-Sufu antag	Jurkat NFkB inh	EBV LMP1 NFkB
c1ccc2sc(NCC3CCCO3)nc2c1 (configuration not stated)	-51.6	-19.1	-89.7	-55.3	-92.8	-19.8
CC1=C(C(N)=O)C(c2ccccn2)n2nc(SCc3ccccc3Cl)nc2N1 (configuration not stated)	-1.9	1.6	-34.0	2.5	-15.0	1.2
O=C1N/C(=N/O)S/C1=C\c1ccccc1-n1cccn1	-5.2	0.0	4.8	-7.2	9.2	-21.2
c1ccc(N2CCN(Cc3ccnc4ccccc34)CC2)cc1	12.0	26.9	-8.9	15.1	14.1	14.9
CCCCN(Cc1cc2ccccc2[nH]c1=O)S(C)(=O)=O	-6.8	21.6	5.2	15.3	3.4	8.4
CSc1ccc(/C=C/C(=O)OCC(=O)NC2CC2)cc1	-12.7	-29.2	-0.7	-3.9	4.7	-3.8
CCN1CCN(Cc2ccc(NC(=O)c3cc(NC(=O)c4cncc(-c5cccs5)c4)cc(OC)c3)cc2C(F)(F)F)CC1	·	98.2*	9.3	4.2	6.7	-6.6
CCC1Sc2ccc(S(=O)(=O)CCC(=O)NCc3ccc(C)o3)cc2NC1=O (configuration not stated)	8.8	-12.5	2.0	4.5	20.9	-7.8
Cc1cc(C(=O)NC2CCCc3c2cnn3-c2ccc(C(C)(C)C)cc2)nn1C (configuration not stated)	48.9	77.1	19.3	57.5*	38.6	21.8
CCOc1cc(/C=N/N=C(N)N)ccc1OCc1ccc(Cl)cc1	90.0*	95.3*	·	2.7	·	4.8
COc1ccc(-n2nc(C(=O)NCC(=O)NC(C)C)c3ccccc3c2=O)cc1OC	0.1	14.0	0.8	-0.6	-0.3	8.2
C=CCN1CCN(C(=O)CCc2ccccc2)CC1	14.8	-1.8	-7.4	-16.8	-10.0	86.7*
Cc1cccc(NC(=O)CSc2nc3ccccc3c(=O)n2C)c1C	·	86.7*	·	·	·	13.9
CC(=O)NC12CC3CC(C1)CC(C(=O)N1CCN(S(=O)(=O)c4ccc([N+](=O)[O-])cc4)CC1)(C3)C2	16.2	-20.4	·	-1.7	·	-7.4
CCCCNS(=O)(=O)c1ccc2nc(-c3cccnc3)cc(C(=O)NC3CCCC3)c2c1	-1.1	·	12.2	11.5	-9.4	-13.5
CC1CCN(C(=O)c2ccc(S(=O)(=O)N3CCCC3)cc2)CC1	-6.8	-18.6	23.1	1.4	10.0	-10.1
COc1ccc(-n2c(C)c([N+](=O)[O-])c3ccc(O)c(CN(C)C)c32)cc1	-12.8	4.3	0.4	8.5	36.6	69.8*
CNC(=S)N1N=C(c2cccs2)CC1c1ccc(F)cc1 (configuration not stated)	5.7	5.9	-10.0	·	3.6	49.6*
